Test results reported in ChEMBL document CHEMBL3988442, “University of Dundee, Small-Polar-MMV Screening Library” (2021).
In all, about 69,000 compounds went through this assay and about 1,000 (1.4%) showed an effect of 50% or more. This is one part of a sample in which strong results are shown more often than they occur.

Test system: Leishmania donovani
Test: Leishmania intramacrophage assay
Assay type: functional, organism-based
Design: scale not given: in the data most compounds retested in dose-response had high values

O=C(NCc1ccco1)[C@H]1CC[C@@H]2[C@@H](CCN2Cc2nccs2)O1.O=C(O)C(F)(F)F
Percent Effect (30.3 µM, […]): -4.08%

COCC[C@]1(O)CCN(Cc2nc(C(C)C)cs2)C[C@H]1C
Percent Effect (30.3 µM, […]): -0.9404%

COCCn1ccnc1CN(Cc1ccccn1)Cc1sccc1C
Percent Effect (30.3 µM, […]): 60.02%

COCCN(Cc1sccc1C)Cc1nccn1CCOC
Percent Effect (30.3 µM, […]): 16.06%

COCCN(Cc1ccccn1)Cc1sccc1C
Percent Effect (30.3 µM, […]): 0.646%

CC(C)(C)CC(=O)Nc1cnn(-c2ccccc2S(C)(=O)=O)c1
Percent Effect (30.3 µM, […]): 13.51%

CS(=O)(=O)c1ccccc1-n1cc(NC(=O)CC2C=CCC2)cn1 (configuration not stated)
Percent Effect (30.3 µM, […]): 4.466%

CN(CC(=O)Nc1cnn(-c2ccccc2S(C)(=O)=O)c1)C1CC1
Percent Effect (30.3 µM, […]): 52.47%

CC(C)c1cc(=O)[nH]c(-c2ccccc2CN2CCCCCC2)n1
Percent Effect (30.3 µM, […]): 1.494%

CCc1nc2c(c(C)c(C)n2Cc2cccnc2)c(N)c1C
Percent Effect (30.3 µM, […]): 13.69%

CCCc1nc2c(c(C)c(C)n2Cc2cccnc2)c(N)c1CC
Percent Effect (30.3 µM, […]): 64.41%

CCCc1nc2c(c(C)c(C)n2Cc2ccncc2)c(N)c1CC
Percent Effect (30.3 µM, […]): 13.89%

Cc1c(C)n(Cc2ccccn2)c2nc3c(c(N)c12)CCCC3
Percent Effect (30 µM, 30.03 µM): -5.276%

CCCc1nc2c(c(C)c(C)n2Cc2ccccn2)c(N)c1CC
Percent Effect (30.3 µM, […]): 98.46%

Cc1c(C)n(Cc2ccncc2)c2nc3c(c(N)c12)CCCC3
Percent Effect (30.3 µM, […]): 9.739%

O=C(Cc1ccon1)N1CCN(c2ccc(F)cc2Cl)CC1
Percent Effect (30.3 µM, […]): 4.988%

CNC(=O)c1cnn2c(C3CCCN3C)ccnc12 (configuration not stated)
Percent Effect (30.3 µM, […]): -0.3512%

CCN1CCC2(CCN(c3ncccn3)CC2)C1=O.O=C(O)C(F)(F)F
Percent Effect (30.3 µM, […]): -8.891%

Cc1cc(C(=O)NCC(C)C)nn1C
Percent Effect (30.3 µM, […]): 3.079%

Cc1ccc(F)c(OC2CCCN(c3cnn(C)c3)C2=O)c1 (configuration not stated)
Percent Effect (30.3 µM, […]): 1.572%

CN(Cc1nccn1C)S(=O)(=O)Cc1cccc(C#N)c1
Percent Effect (30.3 µM, […]): 3.121%

Cc1c[nH]c(C2CCCN(Cc3ccccc3C(=O)O)C2)n1.O=CO (configuration not stated)
Percent Effect (30.3 µM, […]): -7.994%

CC(=O)N1CCCN(C(=O)NCCNc2cnccn2)CC1
Percent Effect (30 µM): 10.17%

CCc1ccc(CN2C[C@@H]3OCCN(c4ccnc(N(C)C)n4)[C@@H]3C2)o1.O=C(O)C(F)(F)F
Percent Effect (30 µM, 30.03 µM): 55.16%

Cc1cccc(CN2C[C@@H]3OCCN(c4ccnc(N(C)C)n4)[C@@H]3C2)c1.O=C(O)C(F)(F)F
Percent Effect (30.3 µM, […]): -2.723%

CN(C)c1nccc(N2CCO[C@H]3CN(Cc4nccn4C)C[C@H]32)n1.O=C(O)C(F)(F)F
Percent Effect (30.3 µM, […]): 22.89%

CCc1cc(CNC(=O)C2CCCN(C(=O)NCC(C)C)C2)[nH]n1 (configuration not stated)
Percent Effect (30.3 µM, […]): -11.81%
